Records with an inconclusive call do not appear. A call without a number means that no potency is given here. Activity calls are given as the source filed them. Calls follow the shape of the dose curve; as a rule, active = well fitted curve in the direction sought with a large enough effect; inconclusive = small, poorly fitted or top-dose-only effect, or another doubt; inactive = no such curve, though single readings can be large; an effect the other way counts as inactive or inconclusive.
Legend:
[1] = molecular target: Rap guanine nucleotide exchange factor 3 (Homo sapiens) (UniProt O95398); experiment: Confirmatory qHTS for agonist of cAMP-regulated guanine nucleotide exchange factor 3 (EPAC1) (AID 1645881);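 also: EPAC1 catalysed release of BODIPY-GDP from Rap1B seen as fluorescence loss; nearly all actives have a fitted effect of over 75% in size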
Chain of Rap guanine nucleotide exchange factor 3 (Homo sapiens) (O95398 whole entry, looked up): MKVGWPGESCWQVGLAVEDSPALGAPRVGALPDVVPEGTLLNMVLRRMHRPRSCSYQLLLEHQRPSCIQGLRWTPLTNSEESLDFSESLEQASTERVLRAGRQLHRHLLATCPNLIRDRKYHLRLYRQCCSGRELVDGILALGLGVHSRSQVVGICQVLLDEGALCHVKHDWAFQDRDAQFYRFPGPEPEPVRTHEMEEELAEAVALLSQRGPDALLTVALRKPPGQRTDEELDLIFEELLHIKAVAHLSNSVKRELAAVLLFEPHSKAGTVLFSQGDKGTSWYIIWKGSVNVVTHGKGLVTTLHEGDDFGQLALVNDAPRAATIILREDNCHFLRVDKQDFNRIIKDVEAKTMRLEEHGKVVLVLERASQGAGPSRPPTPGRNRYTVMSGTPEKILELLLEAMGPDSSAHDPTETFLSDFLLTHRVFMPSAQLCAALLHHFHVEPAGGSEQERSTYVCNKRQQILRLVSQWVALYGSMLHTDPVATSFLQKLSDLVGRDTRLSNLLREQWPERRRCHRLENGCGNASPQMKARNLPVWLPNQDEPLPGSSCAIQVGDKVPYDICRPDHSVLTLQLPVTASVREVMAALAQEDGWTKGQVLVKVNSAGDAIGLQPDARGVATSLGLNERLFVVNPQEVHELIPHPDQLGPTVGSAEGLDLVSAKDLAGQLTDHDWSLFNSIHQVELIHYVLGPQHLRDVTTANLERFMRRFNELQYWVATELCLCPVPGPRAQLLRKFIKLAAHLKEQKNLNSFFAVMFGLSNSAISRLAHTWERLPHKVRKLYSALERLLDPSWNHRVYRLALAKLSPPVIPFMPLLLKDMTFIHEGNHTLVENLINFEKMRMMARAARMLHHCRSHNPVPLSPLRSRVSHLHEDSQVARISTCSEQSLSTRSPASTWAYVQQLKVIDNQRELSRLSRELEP

[2] = molecular target: Rap guanine nucleotide exchange factor 4 (Homo sapiens) (UniProt Q8WZA2); experiment: Confirmatory qHTS for agonist of cAMP-regulated guanine nucleotide exchange factor 4 (EPAC2) (AID 1645884);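 also: nucleotide exchange releases bodipy-GDP from Rap1 and this lowers its fluorescence; nearly all actives have a fitted effect of over 65% in size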
Chain of Rap guanine nucleotide exchange factor 4 (Homo sapiens) (Q8WZA2 whole entry, looked up): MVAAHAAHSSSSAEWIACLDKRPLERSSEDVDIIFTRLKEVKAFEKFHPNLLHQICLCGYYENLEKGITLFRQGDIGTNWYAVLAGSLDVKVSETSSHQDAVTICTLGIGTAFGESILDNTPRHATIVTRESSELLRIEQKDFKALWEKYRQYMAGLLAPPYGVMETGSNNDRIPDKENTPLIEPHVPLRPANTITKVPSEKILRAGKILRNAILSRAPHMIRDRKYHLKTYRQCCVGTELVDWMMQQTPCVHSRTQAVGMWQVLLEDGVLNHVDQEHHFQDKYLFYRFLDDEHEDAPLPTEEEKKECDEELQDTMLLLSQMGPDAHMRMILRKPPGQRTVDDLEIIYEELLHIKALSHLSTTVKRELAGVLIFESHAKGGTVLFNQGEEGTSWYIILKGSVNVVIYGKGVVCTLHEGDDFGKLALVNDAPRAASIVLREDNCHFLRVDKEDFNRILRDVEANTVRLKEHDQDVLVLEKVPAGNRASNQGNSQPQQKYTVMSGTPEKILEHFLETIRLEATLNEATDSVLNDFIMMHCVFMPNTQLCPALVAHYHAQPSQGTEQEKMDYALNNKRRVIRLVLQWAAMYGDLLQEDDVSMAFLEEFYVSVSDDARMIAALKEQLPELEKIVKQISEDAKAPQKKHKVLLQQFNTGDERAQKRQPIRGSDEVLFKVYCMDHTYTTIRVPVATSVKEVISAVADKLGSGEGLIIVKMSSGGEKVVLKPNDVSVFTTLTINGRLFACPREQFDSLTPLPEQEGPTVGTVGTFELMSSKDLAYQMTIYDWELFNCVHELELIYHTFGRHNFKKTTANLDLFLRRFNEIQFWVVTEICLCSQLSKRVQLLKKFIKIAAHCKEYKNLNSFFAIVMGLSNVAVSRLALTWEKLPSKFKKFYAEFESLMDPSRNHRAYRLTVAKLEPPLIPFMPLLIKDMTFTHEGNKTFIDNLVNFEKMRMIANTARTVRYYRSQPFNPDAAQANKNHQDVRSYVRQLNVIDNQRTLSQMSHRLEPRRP

[3] = molecular target: Rap guanine nucleotide exchange factor 4 (Homo sapiens) (UniProt Q8WZA2); experiment: Confirmatory qHTS for antagonist of cAMP-regulated guanine nucleotide exchange factor 4 (EPAC2) (AID 1645885); also: nearly all actives have a fitted effect of over 25% in size; also: potency is read from the fitted curve at half-maximal effect
[4] = molecular target: Rap guanine nucleotide exchange factor 3 (Homo sapiens) (UniProt O95398); experiment: Counterscreen qHTS for antagonist of cAMP-regulated guanine nucleotide exchange factor 3 (EPAC1) (AID 1645888);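 also: fluorescence loss as bound BODIPY-GDP is released from Rap1B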
How it was run: (§1)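 Rap1B–BODIPY-GDP (250 nM) with 50 uM GDP; compounds pin-transferred to 9.74 nM–152 uM final (activator) or from 7.32 nM upwards (inhibitor). Fluorescence Ex/Em 480/540 nm read at 5 and 30 min, then after adding cAMP or buffer, at room temperature.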

[5] = molecular target: Rap guanine nucleotide exchange factor 3 (Homo sapiens) (UniProt O95398); experiment: Counterscreen qHTS for agonist of cAMP-regulated guanine nucleotide exchange factor 3 (EPAC1) (AID 1645889); also: nearly all actives have a fitted effect of over 40% in size
How it was run: as §1

Cc1ccc2nc(-c3ccccc3)c(Cc3cccc(F)c3)n2c1
Potency [1]: inactive | Potency [2]: inactive | Potency [3]: 0.426 µM (active) | Potency [4]: inactive | Potency [5]: inactive

CCN(CC)C(=O)c1ccc2c(c1)N(Cc1ccc(C(F)(F)F)cc1)C(=O)c1ccccc1S2
Potency [1]: inactive | Potency [2]: inactive | outcome [3]: inactive [at 12.7 µM] | Potency [4]: inactive | Potency [5]: inactive

COc1cc(/C=C(\C#N)c2nc3ccc(C)cc3[nH]2)ccc1OCc1ccc(C)cc1
Potency [1]: inactive | Potency [2]: inactive | Potency [3]: inactive | Potency [4]: inactive | Potency [5]: inactive

O=C(O)CCc1ccc(-c2ccc(Br)cc2)n1-c1ccc(O)cc1
Potency [1]: inactive | Potency [2]: inactive | Potency [3]: 42.6 µM (active) | Potency [4]: inactive | Potency [5]: inactive

Cc1cccc2sc(N(CCCN(C)C)C(=O)CCS(=O)(=O)c3ccccc3)nc12
Potency [1]: inactive | Potency [2]: inactive | Potency [3]: inactive | Potency [4]: inactive | Potency [5]: inactive

Source: PubChem BioAssay (NCATS)
